The nature of test [1]: resazurin metabolic signal in HepG2 cells – cell-based, resazurin fluorescence, 24 h, PK04 Diversity Set, profiling panel (AID 1172). The note with it: HepG2 viability, higher = more signal. In general terms: Resazurin is reduced to fluorescent resorufin, in cell work by metabolically active cells.
The nature of test [2]: budding yeast growth changes without added modifier – OD600, strain BY4716, 24 h, basal condition, primary screen (AID 1173). Conditions: S. cerevisiae BY4716 growth, OD600, 24 h; higher = more signal, called active from +8 up or from −8 down.
The nature of test [3]: viability profiling in MM1S myeloma cells – cell-based, resazurin fluorescence, basal, 24 h, PK04 Diversity Set, profiling panel (AID 1174).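 Further: MM1S multiple myeloma cell line.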 The note with it: higher = more signal, called active from +8 up or from −8 down.
Test [4] addresses Dihydroorotate dehydrogenase (quinone), mitochondrial (Plasmodium falciparum (isolate 3D7)) (UniProt Q08210). As to the kind of experiment: inhibition of P. falciparum DHODH – biochemical, C-terminal His tag, absorbance 600 nm, primary screen (AID 1175).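 Further: recombinant parasite enzyme with a five histidine tag at its C terminus.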 The note with it: PfDHODH enzyme, DCIP absorbance 600 nm; higher = more signal, called active from +8 up or from −8 down.
Test [5] is described as follows: inhibition of PAO1 biofilm formation – strain PAO1, LB-PBS medium, absorbance 600 nm, primary screen (AID 1176). Conditions: P. aeruginosa PAO1 growth/biofilm, A600, 12 h; higher = more signal.
Test [6] is described as follows: growth modulation of vineyard yeast isolate – strain RM11-1a, OD600, basal, 24 h, primary screen (AID 1177).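 Further: cultures grown under basal conditions with no added stressor.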 The note with it: S. cerevisiae RM11-1a growth, OD600, 24 h; higher = more signal, called active from +8 up or from −8 down.
Test [7] is described as follows: growth of efflux-deficient E. coli DRC39 – strain DRC39, OD650, 24 h, E. coli filamentation inducers, primary screen (AID 1178).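 Further: growth measured as culture turbidity by optical density at 650 nm.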 Conditions: E. coli DRC39 acrAB, higher = more signal, called active from +8 up or from −8 down.
Test [8] can be described thus: growth of efflux-deficient E. coli DRC39 – strain DRC39, OD650, 48 h, E. coli filamentation inducers, primary screen (AID 1179).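 Further: screen aims at cell division blockers that make cells filament.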 Conditions: E. coli DRC39 delta-acrAB growth, higher = more signal, called active from +8 up or from −8 down.
The nature of test [9]: viability profiling in RPMI8226 myeloma cells – cell-based, resazurin fluorescence, basal, 24 h, PK04 Diversity Set, profiling panel (AID 1180).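 Further: RPMI8826 multiple myeloma cell line at 5000 cells per well.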 Conditions: higher = more signal.
The target of test [10] is E3 ubiquitin-protein ligase XIAP (Homo sapiens) (UniProt P98170). As to the kind of experiment: small molecules binding XIAP protein – biophysical, small-molecule microarray, fluorescence 635 nm, primary screen (AID 1181).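 Further: score merges 667 nm emission and signal to noise over triplicate slides.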 Conditions: higher = more signal.
The subject of test [11] is XIP peptide (Xip251-270) binding. As to the kind of experiment: XIP fragment 251-270 binding compounds – biochemical, small-molecule microarray, fluorescence 635/667 nm, 0.1 µg/mL protein, primary screen (AID 1182). The note with it: fluorescent protein binding, 635 nm, higher = more signal, called active from +8 up or from −8 down.
The test system of a further test is XIP peptide (Xip251-270). Nature of the test: compounds binding XIP fragment 251-270 – biochemical, small-molecule microarray, fluorescence 635/667 nm, 0.5 µg/mL protein, primary screen (AID 1183). The note with it: fluorescence 635 nm, higher = more signal.
Test [12] is described as follows: blood-stage malaria parasite viability loss – strain 3D7, DAPI fluorescence, 100 nL, primary screen (AID 1184).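 Further: parasites grown inside human red blood cells in medium with human serum.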 Conditions: P. falciparum 3D7 growth, 3 d, higher = more signal.
Test [13] has as its target Homeobox protein Hox-A13 (Mus musculus) (UniProt Q62424). Nature of the test: disruptors of Hoxa13 oligonucleotide interaction – biochemical, fluorescence polarization, labeled oligonucleotide, primary screen (AID 1185). The note with it: Hoxa13:DNA binding, 15 min, higher = more signal, called active from +8 up or from −8 down.
Test [14] can be described thus: blockers of DNA damage checkpoint Chk1 activation – imaging, HeLa, hydroxyurea, phospho-Chk1 antibody, percent positive cells, primary screen (AID 1186). Conditions: hydroxyurea-induced phospho-Chk1 immunofluorescence imaging, higher = more signal.
Test [15] in a line: blockers of DNA damage checkpoint Chk1 activation – imaging, HeLa, hydroxyurea, phospho-Chk1 nuclear intensity, primary screen (AID 1187). The note with it: hydroxyurea-induced phospho-Chk1 immunofluorescence imaging, higher = more signal.

The source made the active and inactive calls. Unless noted, how the calls were made is not given here.

These results are taken from PubChem BioAssay.

E3 ubiquitin-protein ligase XIAP (Homo sapiens), sequence (P98170 whole entry, looked up, the tested form may be a part): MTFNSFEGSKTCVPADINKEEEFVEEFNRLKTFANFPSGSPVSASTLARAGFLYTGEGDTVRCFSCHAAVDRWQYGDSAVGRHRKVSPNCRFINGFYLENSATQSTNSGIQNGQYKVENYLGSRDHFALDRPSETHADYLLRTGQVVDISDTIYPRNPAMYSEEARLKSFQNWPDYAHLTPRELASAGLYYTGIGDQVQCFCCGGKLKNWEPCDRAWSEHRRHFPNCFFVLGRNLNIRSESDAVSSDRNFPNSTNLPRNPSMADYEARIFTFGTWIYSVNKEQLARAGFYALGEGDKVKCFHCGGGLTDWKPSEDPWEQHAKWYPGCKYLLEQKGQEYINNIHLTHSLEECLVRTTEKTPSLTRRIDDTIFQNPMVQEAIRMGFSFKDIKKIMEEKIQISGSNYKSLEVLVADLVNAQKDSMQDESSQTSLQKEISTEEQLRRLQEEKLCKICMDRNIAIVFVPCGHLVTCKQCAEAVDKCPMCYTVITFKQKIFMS
Dihydroorotate dehydrogenase (quinone), mitochondrial (Plasmodium falciparum (isolate 3D7)), sequence (Q08210 whole entry, looked up): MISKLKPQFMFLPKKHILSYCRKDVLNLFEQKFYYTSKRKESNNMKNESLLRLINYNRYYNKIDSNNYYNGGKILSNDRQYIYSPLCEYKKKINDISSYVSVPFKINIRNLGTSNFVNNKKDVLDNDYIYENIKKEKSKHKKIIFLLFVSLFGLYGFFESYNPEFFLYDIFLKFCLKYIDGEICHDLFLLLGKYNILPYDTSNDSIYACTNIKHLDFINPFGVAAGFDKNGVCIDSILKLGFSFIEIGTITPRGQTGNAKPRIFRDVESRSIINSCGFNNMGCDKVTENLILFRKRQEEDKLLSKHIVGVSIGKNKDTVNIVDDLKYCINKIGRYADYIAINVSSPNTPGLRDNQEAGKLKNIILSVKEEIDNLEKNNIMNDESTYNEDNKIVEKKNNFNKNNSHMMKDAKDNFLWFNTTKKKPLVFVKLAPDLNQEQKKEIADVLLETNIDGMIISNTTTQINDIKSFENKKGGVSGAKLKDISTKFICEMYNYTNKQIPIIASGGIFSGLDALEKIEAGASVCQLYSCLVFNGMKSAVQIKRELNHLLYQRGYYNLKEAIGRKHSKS
Homeobox protein Hox-A13 (Mus musculus), sequence (Q62424 whole entry, looked up): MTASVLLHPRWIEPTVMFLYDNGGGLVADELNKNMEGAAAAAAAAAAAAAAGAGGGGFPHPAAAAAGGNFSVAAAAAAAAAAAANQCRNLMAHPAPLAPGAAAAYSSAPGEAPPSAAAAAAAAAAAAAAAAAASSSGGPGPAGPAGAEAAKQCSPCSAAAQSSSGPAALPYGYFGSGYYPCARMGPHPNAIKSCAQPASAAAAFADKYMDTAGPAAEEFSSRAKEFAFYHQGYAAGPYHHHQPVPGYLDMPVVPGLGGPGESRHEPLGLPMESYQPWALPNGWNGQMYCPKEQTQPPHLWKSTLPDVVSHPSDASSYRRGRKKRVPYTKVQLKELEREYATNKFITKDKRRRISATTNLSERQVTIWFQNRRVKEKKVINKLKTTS

`COc1ccc([Si](C)(C)[C@H]2[C@H](CCO)O[C@@]3(C(=O)N(Cc4cccc(N(C=O)c5ccccc5)c4)c4ccccc43)[C@@H]2C)cc1`: the z-score is -1.85 in test [1]; 1.27 (inactive) in [2]; -3.37 (inactive) in test [3]; 1.45 (inactive) in [5]; 4.32 (inactive) in test [6]; 1.61 (inactive) in test [7]. For the same molecule, the z-score in test [8] was 1.41 (inactive); in [9] it was -3.77; in test [12], -2.57; in test [13] it was -0.557 (inactive); in test [14], -1.73 (inactive); in test [15], -0.831 (inactive). The composite z-score in [4] is 0.105 (inactive); in test [10] it was 0.203; in test [11], 0.293 (inactive); in the test with XIP peptide (Xip251-270), 0.665.

`CC(C)N1C(=O)c2ccccc2[C@](C)(C(=O)NCC(F)(F)F)[C@@H]1c1ccc(CO)cc1`: the z-score in [1] was -0.116; in test [2], -1.3 (inactive); in test [3], 0.117 (inactive); in [5], -0.618 (inactive); in [6], -0.613 (inactive); in test [7] it was 0.558 (inactive). Further, the z-score was -0.0513 (inactive) in [8]; 1.45 in [9]; -0.805 in [12]; -1.98 (inactive) in test [13]; 0.256 (inactive) in test [14]; 0.462 (inactive) in test [15]. For the same molecule, the composite z-score in [4] was -0.172 (inactive); in [10] it was -0.0195; in test [11], 0.112 (inactive); in the test with XIP peptide (Xip251-270), 0.464.

Take `Cc1ccc(F)cc1S(=O)(=O)N[C@H]1CCN(Cc2ccc(OC(C)C)cc2)C1`: the z-score in [1] was -0.757; in test [2], -9.28 (active); in test [3], -1.1 (inactive); in test [5], -0.107 (inactive); in test [6], 0.297 (inactive); in [7], -1.42 (inactive). The z-score in test [8] was -2.48 (inactive); in test [9], -1.19; in [12] it was 0.646; in [13], -5.72 (inactive); in test [14] it was -0.0604 (inactive); in [15], 0.581 (inactive). Further, the composite z-score is -0.0588 (inactive) in test [4], -0.0773 in test [10], 0.479 (inactive) in test [11] and 0.338 in the test on XIP peptide (Xip251-270).

As for `COc1ccc(C(O)C2C=CC3C(=O)N(c4ccccc4)C(=O)C3N2Nc2ccc([N+](=O)[O-])cc2)c2ccccc12` (centres undefined), the z-score in test [1] was 0.248; in test [2], 0.0244 (inactive); in test [3] it was -0.121 (inactive); in [5] it was 2.53 (inactive); in test [6], 0.0842 (inactive); in test [7], -0.901 (inactive). For the same molecule, the z-score in [8] is -0.219 (inactive); in test [9], -0.322; in test [12] it was -1.32; in test [13], -0.935 (inactive); in test [14], 0.219 (inactive); in test [15] it was -0.404 (inactive). The composite z-score in test [4] was 0.767 (inactive); in test [10], 0.312; in test [11], 0.314 (inactive); in the test on XIP peptide (Xip251-270) it was 0.685.

Turning to `O=C(NC1CC1)[C@@H]1c2ccccc2C(=O)N(Cc2cc(C(F)(F)F)cc(C(F)(F)F)c2)[C@H]1c1ccc(CO)cc1`, the z-score in [1] is -0.0465; in test [2] it was -0.313 (inactive); in test [3], -0.498 (inactive); in [5], 1.12 (inactive); in test [6] it was -0.44 (inactive); in [7], 0.655 (inactive). Moreover, the z-score was -0.261 (inactive) in test [8]; 0.51 in test [9]; -1.54 in [12]; -2.66 (inactive) in test [13]; -0.129 (inactive) in test [14]; -0.394 (inactive) in test [15]. Moreover, the composite z-score was -0.331 (inactive) in test [4], -0.0448 in test [10], 0.684 (inactive) in test [11] and 0.62 with XIP peptide (Xip251-270).

In the case of `COC(=O)C(CC#Cc1ccc2c(c1)[C@]1(C(=O)N2)[C@H](C(=O)N2CCc3cc(OC)c(OC)cc3C2)[C@H]2C(=O)O[C@H](c3ccccc3)[C@H](c3ccccc3)N2[C@@H]1c1ccccc1OCCO)C(=O)OC`, the z-score was -0.553 in test [1]; 1.79 (inactive) in [2]; -1.03 (inactive) in [3]; 3.81 (inactive) in [5]; 2.83 (inactive) in test [6]; 0.154 (inactive) in test [7]. Also, the z-score is 0.618 (inactive) in [8]; -0.705 in test [9]; -2.23 in test [12]; 2.81 (inactive) in test [13]; -0.0915 (inactive) in [14]; 0.0536 (inactive) in test [15]. Moreover, the composite z-score in test [4] was -7.03 (inactive); in test [10] it was -0.11; in [11] it was 0.254 (inactive); with XIP peptide (Xip251-270) it was 0.796.

Regarding `CC1CC/C=C\[C@H]2OC34C=CCN(Cc5ccccc5)C(=O)[C@H]3N(CCCCCCO)C(=O)[C@@H]4C2C(=O)O1` (some centres undefined), the z-score in test [1] was 0.279; in test [2], -0.885 (inactive); in test [3], 0.507 (inactive); in [5] it was -1.06 (inactive); in test [6], -0.38 (inactive); in [7] it was 0.608 (inactive). For the same molecule, the z-score is 1.01 (inactive) in test [8]; 1.15 in test [9]; -0.147 in test [12]; -5.85 (inactive) in [13]; 0.0339 (inactive) in [14]; 0.0311 (inactive) in test [15]. For the same molecule, the composite z-score was 0.285 (inactive) in test [4], -0.0741 in [10], 1.32 (inactive) in test [11] and -0.367 in the test on XIP peptide (Xip251-270).

Regarding `COC(=O)C[C@H]1O[C@@]2(C[C@@H]1[Si](C)(C)C)C(=O)N(C)c1ccccc12`, the z-score is 0.791 in test [1]; -3.71 (inactive) in test [2]; 1.41 (inactive) in test [3]; 0.826 (inactive) in test [5]; -3.42 (inactive) in [6]; 2.3 (inactive) in test [7]. Also, the z-score in test [8] is 0.92 (inactive); in [9], 0.904; in [12], 0.357; in test [13], -0.91 (inactive); in [14] it was -0.597 (inactive); in test [15], -0.0422 (inactive). Further, the composite z-score in test [4] was -0.655 (inactive); in test [10], -0.0966; in [11] it was -0.227 (inactive); with XIP peptide (Xip251-270), -0.186.

Turning to `CCOC(=O)C1=C[C@@H](C(C)(C)C)N(S(=O)(=O)c2ccc(C)cc2)[C@H]1c1ccc(C#N)cc1`, the z-score in test [1] was -0.718; in [2], 2.25 (inactive); in test [3], -0.153 (inactive); in test [5] it was 0.16 (inactive); in test [6], 1.56 (inactive); in [7], -0.264 (inactive). Moreover, the z-score in test [8] is -0.361 (inactive); in [9], -1.22; in [12], -1.82; in test [13], -0.543 (inactive); in test [14], 0.892 (inactive); in test [15] it was 1.21 (inactive). In addition, the composite z-score in [4] was -0.158 (inactive); in [10], -0.0559; in test [11], -0.331 (inactive); in the test with XIP peptide (Xip251-270), 0.662.
